Measured values published in PubChem BioAssay AID1159580 (chemical genetic matrix, 2015).
In all, about 5,500 compounds went through this assay and about 2,000 (36%) were called active. About 18% were inconclusive and are not listed. Some of the results follow. Unmarked numbers belong to inactive results. No stated cut-off is given here; in the data, active means normalized growth mostly below about 0.91 (no sharp cut-off); inconclusive means no clear call, values can overlap the other calls; inactive means mostly above about 0.92.

Assay: chemical genetic growth profiling, strain panel (AID 1159580);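 further: tested at 20 µM; growth read once vehicle control cultures reached saturation at 30 °C; 1 = growth at the plate median or of vehicle wells; lower values mean less growth of the strain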
Details: growth OD
[1] = S. cerevisiae deletion strains, locus YAL013W, strain DEP1, hits give low values
[2] = S. cerevisiae deletion strains, locus YBR229C, strain ROT2, hits give low values
[3] = S. cerevisiae deletion strains, locus YDL101C, strain DUN1, hits give low values
[4] = S. cerevisiae deletion strains, locus YDL134C, strain PPH21, hits give low values
[5] = S. cerevisiae deletion strains, locus YDR150W, strain NUM1, hits give low values
[6] = S. cerevisiae deletion strains, locus YEL061C, strain CIN8, hits give low values
[7] = S. cerevisiae deletion strains, locus YGR078C, strain PAC10, hits give low values
[8] = S. cerevisiae deletion strains, locus YHR030C, strain SLT2, hits give low values
[9] = S. cerevisiae deletion strains, locus YHR087W, strain rtc3, hits give low values
[10] = S. cerevisiae deletion strains, locus YJR043C, strain POL32, hits give low values
[11] = S. cerevisiae deletion strains, locus YJR075W, strain HOC1, hits give low values
[12] = S. cerevisiae deletion strains, locus YKL190W, strain CNB1, hits give low values
[13] = S. cerevisiae deletion strains, locus YLR039C, strain RIC1, hits give low values
[14] = S. cerevisiae deletion strains, locus YLR058C, strain SHM2 (second series), hits give low values
[15] = S. cerevisiae deletion strains, locus YLR085C, strain ARP6, hits give low values
[16] = S. cerevisiae deletion strains, locus YLR262C, strain YPT6, hits give low values
[17] = S. cerevisiae deletion strains, locus YML094W, strain GIM5, hits give low values
[18] = S. cerevisiae deletion strains, locus YMR219W, strain ESC1, hits give low values
[19] = S. cerevisiae deletion strains, locus YMR263W, strain SAP30, hits give low values
[20] = S. cerevisiae deletion strains, locus YMR307W, strain GAS1, hits give low values
[21] = S. cerevisiae deletion strains, locus YNL153C, strain GIM3, hits give low values
[22] = S. cerevisiae deletion strains, locus YNL298W, strain CLA4 (second series), hits give low values
[23] = S. cerevisiae deletion strains, locus YNL322C, strain KRE1, hits give low values
[24] = S. cerevisiae deletion strains, locus YNR030W, strain Alg12, hits give low values
[25] = S. cerevisiae deletion strains, locus YPL055C, strain LGE1, hits give low values
[26] = S. cerevisiae deletion strains, locus YPL241C, strain CIN2, hits give low values
[27] = S. cerevisiae deletion strains, locus YPR135W, strain CTF4, hits give low values

With `O=C1C=C(Cl)CC(c2ccc(C(F)(F)F)cc2)C1` (stereo not drawn) the normalized growth [1] was 1, the normalized growth [2] was 0.988 and the normalized growth (S. cerevisiae deletion strains, locus YCL061C, strain MRC1, hits give low values) was 1.01. It also gave a normalized growth [3] of 0.995, a normalized growth [4] of 1.03 and a normalized growth [5] of 1.1. It also gave a normalized growth [6] of 1.03, a normalized growth [7] of 1.01 and a normalized growth [8] of 0.987. The normalized growth [9] was 0.975, the normalized growth [10] was 1.01 and the normalized growth [11] was 1.02. It also gave a normalized growth [12] of 0.983, a normalized growth [13] of 0.936 and a normalized growth [14] of 0.986. For the same compound, the normalized growth [15] was 1.06, the normalized growth [16] was 0.94 and the normalized growth [17] was 1.04. The normalized growth [18] was 1.01, the normalized growth [19] was 0.989 and the normalized growth [20] was 1.01. It also gave a normalized growth (S. cerevisiae deletion strains, locus YNL128W, strain TEP1, hits give low values) of 0.987, a normalized growth [21] of 0.992 and a normalized growth [22] of 0.985. The normalized growth [23] was 0.991, the normalized growth [24] was 1.02 and the normalized growth [25] was 1.14. For the same compound, the normalized growth [26] was 1.02, the normalized growth [27] was 1.03 and the normalized growth (S. cerevisiae strains, strain wild type, hits give low values) was 0.971.

In the case of `CC(=O)C1C(=O)CC(c2ccc(Cl)cc2)CC1=O` (stereo not drawn), the normalized growth [1] is reported as 0.342 (active), the normalized growth [2] is reported as 0.454 (active) and the normalized growth [3] is reported as 0.425 (active). For the same compound, the normalized growth [4] was 0.854 (active), the normalized growth [5] was 0.489 (active) and the normalized growth [6] was 0.867 (active). For the same compound, the normalized growth [7] was 0.463 (active), the normalized growth [8] was 0.199 (active) and the normalized growth [9] was 0.541 (active). For the same compound, the normalized growth [10] was 0.585 (active), the normalized growth [11] was 0.444 (active) and the normalized growth [12] was 0.848 (active). For the same compound, the normalized growth [13] was 0.218 (active), the normalized growth [14] was 0.761 (active) and the normalized growth [15] was 0.529 (active). For the same compound, the normalized growth [16] was 0.219 (active), the normalized growth [17] was 0.901 and the normalized growth [18] was 0.562 (active). For the same compound, the normalized growth [19] was 0.268 (active), the normalized growth [20] was 0.218 (active) and the normalized growth [21] was 0.512 (active). For the same compound, the normalized growth [22] was 0.849, the normalized growth [23] was 0.796 (active) and the normalized growth [24] was 0.855 (active). For the same compound, the normalized growth (S. cerevisiae deletion strains, locus YOL006C, strain TOP1, hits give low values) was 0.774, the normalized growth [25] was 0.211 (active) and the normalized growth [26] was 0.845 (active). For the same compound, the normalized growth [27] was 0.718.
